# Reference: PubChem BioAssay (NCATS)
# Unmarked numbers belong to inactive results. Inconclusive results are not listed. Where a call stands in place of a potency, no number is given. Activity calls are given as the source filed them. Unless noted, the call rests on the fitted dose curve; in most records, active means well fitted curve in the direction sought with a large enough effect; inconclusive means small, poorly fitted or top-dose-only effect, or another doubt; inactive means no such curve, though single readings can be large; an effect the other way counts as inactive or inconclusive.
# What was measured:
# [1] = NFAT Signaling Pathway (AID 444; active means well fitted curve in either direction with a large enough effect, not every such curve was filed as active;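 further: carbachol stimulus at about its EC50 of 1 µM final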); conditions: Jurkat NFAT-bla M1, carbachol, beta-lactamase ratio, 5 h; at 17.2 µM (top of the series) unless noted
# Method in brief: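 Read-out: CCF4 FRET ratio (460 nm/530 nm) after 1 h RT dye loading, used for %activity and AC50 from titration series. Cells: Jurkat NFAT-β-lactamase/M1 line, treated with compound plus 1 uM carbachol for 5 h, 37 °C.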
# [2] = molecular target: ATP-dependent 6-phosphofructokinase (Trypanosoma brucei brucei) (UniProt O15648); assay: qHTS Assay to Find Inhibitors of T. brucei phosphofructokinase: hit validation (AID 492961);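 further: luminescence reports ADP formed as PFK phosphorylates fructose-6-phosphate with ATP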; conditions: T. brucei PFK, ADP-Glo luminescence; series mostly up to 24.3 µM
# Chain of ATP-dependent 6-phosphofructokinase (Trypanosoma brucei brucei) (O15648 whole entry, looked up): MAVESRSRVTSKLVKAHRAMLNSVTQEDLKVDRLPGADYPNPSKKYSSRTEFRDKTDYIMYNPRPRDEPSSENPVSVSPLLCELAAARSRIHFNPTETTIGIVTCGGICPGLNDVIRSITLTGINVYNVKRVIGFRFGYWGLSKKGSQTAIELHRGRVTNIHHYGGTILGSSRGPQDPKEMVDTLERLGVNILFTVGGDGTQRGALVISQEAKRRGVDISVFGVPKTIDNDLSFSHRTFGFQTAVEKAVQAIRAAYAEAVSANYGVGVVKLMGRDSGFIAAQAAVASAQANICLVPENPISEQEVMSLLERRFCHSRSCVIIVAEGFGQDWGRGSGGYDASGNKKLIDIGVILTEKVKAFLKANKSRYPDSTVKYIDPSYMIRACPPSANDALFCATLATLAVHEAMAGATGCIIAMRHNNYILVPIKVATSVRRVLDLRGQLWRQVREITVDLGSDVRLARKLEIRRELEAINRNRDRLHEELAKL
# Method in brief: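 In this biochemical qHTS validation, titrated compounds were tested against 1.25 nM PFK with 0.1 mM ATP and 0.5 mM F6P. Percent activity came from controls lacking or containing enzyme.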
# [3] = tested on: DFO2036; assay: qHTS profiling for inhibitors of Plasmodium falciparum proliferation (AID 504749); further: nearly all actives have a fitted effect of over 60% in size; further: potency means the concentration at half of the fitted maximal effect; conditions: P. falciparum in erythrocytes, SYBR Green DNA, 72 h; series mostly up to 12.8 µM
# Method in brief: (§1)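 Infected RBCs, 0.3% parasitemia/2.5% Hct final; cpd 72 h, 37 C, 5% CO2; lysis buffer with saponin/triton/SYBR Green I, o/n RT dark; FI 485/535; norm. to artemisinin (0.29 uM) and DMSO.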
# [4] = tested on: GB4; assay: as above; conditions: P. falciparum in erythrocytes, SYBR Green DNA, 72 h; series mostly up to 12.8 µM
# Method in brief: as §1
# [5] = molecular target: DNA dC->dU-editing enzyme APOBEC-3G (Homo sapiens) (UniProt Q9HC16); assay: qHTS for inhibitors of Vif-A3G interactions: Validation (AID 588379); conditions: Vif-A3G protein interaction assay; series mostly up to 46.1 µM
# Chain of DNA dC->dU-editing enzyme APOBEC-3G (Homo sapiens) (Q9HC16 whole entry, looked up): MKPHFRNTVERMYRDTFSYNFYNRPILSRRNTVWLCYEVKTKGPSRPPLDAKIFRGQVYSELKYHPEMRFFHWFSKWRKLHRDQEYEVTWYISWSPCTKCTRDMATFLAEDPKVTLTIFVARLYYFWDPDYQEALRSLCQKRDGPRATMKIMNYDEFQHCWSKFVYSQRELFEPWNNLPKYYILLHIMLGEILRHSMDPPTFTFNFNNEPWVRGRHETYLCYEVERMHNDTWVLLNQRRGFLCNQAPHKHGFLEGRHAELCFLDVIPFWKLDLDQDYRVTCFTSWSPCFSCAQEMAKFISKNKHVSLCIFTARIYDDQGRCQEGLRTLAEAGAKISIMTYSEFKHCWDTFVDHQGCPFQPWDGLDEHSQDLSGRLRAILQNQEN
# Method in brief: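 HeLa cells stably expressing Vif and A3G-eYFP, 700 cells/well, incubated overnight at 37 deg C, then exposed to compound overnight at 37 deg C. Inhibition of Vif-mediated degradation read as increased yellow fluorescence (Ex 488/Em 500-530) by laser-scanning cytometry.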
# [6] = S16 Schwann cell PMP22 intronic element firefly luciferase assay (AID 624032); conditions: S16 rat Schwann cells, PMP22 element FLuc, 24 h; series mostly up to 25.7 µM; further: nearly all actives have a fitted effect of over 30% in size; further: potency means the concentration at half of the fitted maximal effect
# Method in brief: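 Luciferase reporter of PMP22 intronic-element expression in stably transfected S16 rat Schwann cells, read by ONE-Glo luminescence after 24 h compound exposure at 37 C. Activity scaled between DMSO (0%) and positive-control PTC124; concentration-effect curves quality-classified.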
# [7] = tested on: CP215; assay: qHTS profiling for inhibitors of Plasmodium falciparum proliferation (AID 504749); further: nearly all actives have a fitted effect of over 60% in size; further: potency means the concentration at half of the fitted maximal effect; conditions: P. falciparum in erythrocytes, SYBR Green DNA, 72 h; series mostly up to 12.8 µM
# Method in brief: as §1
# [8] = tested on: DIV17; assay: as above; conditions: P. falciparum in erythrocytes, SYBR Green DNA, 72 h; series mostly up to 12.8 µM
# Method in brief: as §1
# [9] = tested on: P93_24; assay: as above; conditions: P. falciparum in erythrocytes, SYBR Green DNA, 72 h; series mostly up to 12.8 µM
# Method in brief: as §1
# [10] = tested on: TAB109; assay: as above; conditions: P. falciparum in erythrocytes, SYBR Green DNA, 72 h; series mostly up to 12.8 µM
# Method in brief: as §1
# [11] = molecular target: Cytochrome P450 3A4 (Homo sapiens) (UniProt P08684); assay: qHTS Assay for Inhibitors and Substrates of Cytochrome P450 3A4 (AID 884); conditions: recombinant CYP3A4, Luciferin-PPXE luminescence; series mostly up to 57.1 µM; further: nearly all actives have a fitted effect of over 50% in size
# Chain of Cytochrome P450 3A4 (Homo sapiens) (P08684 whole entry, looked up): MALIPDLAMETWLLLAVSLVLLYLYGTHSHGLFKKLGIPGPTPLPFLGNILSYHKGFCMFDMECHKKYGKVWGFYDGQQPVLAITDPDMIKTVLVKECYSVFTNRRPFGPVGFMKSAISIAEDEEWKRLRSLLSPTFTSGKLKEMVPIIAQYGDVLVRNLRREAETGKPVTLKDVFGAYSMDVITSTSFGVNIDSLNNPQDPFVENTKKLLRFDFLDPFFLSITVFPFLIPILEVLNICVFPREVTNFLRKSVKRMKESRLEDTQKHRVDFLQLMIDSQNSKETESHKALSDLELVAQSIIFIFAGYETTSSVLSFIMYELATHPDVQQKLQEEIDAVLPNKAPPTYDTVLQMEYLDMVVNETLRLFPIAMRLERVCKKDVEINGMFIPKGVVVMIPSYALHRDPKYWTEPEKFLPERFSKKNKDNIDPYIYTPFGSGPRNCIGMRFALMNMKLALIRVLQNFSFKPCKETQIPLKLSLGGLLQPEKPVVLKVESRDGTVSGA
# Method in brief: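 20 nM human CYP3A4 with 25 uM Luciferin-PPXE (at KM) in 200 mM KPO4, preincubated 10 min with compound; NADPH regeneration started a 60 min RT reaction. Luciferin detected by luminescence, normalized to 57 uM ketoconazole as full inhibition.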
# [12] = Confirmation and Secondary Assay for Modulators of Hemoglobin Beta Chain Splicing at IVS2 654 locus (AID 910); conditions: HeLa EGFP-654 splicing reporter, GFP fluorescence, 48 h; series mostly up to 46.1 µM;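 further: HeLa cells stably carrying EGFP split by mutant beta-globin IVS2-654 intron; per-well total GFP intensity by laser scanning cytometry after 2-day treatment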;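 further: potency means the concentration at half of the fitted maximal effect; potency of activators that raise GFP signal by restoring correct splicing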
# Method in brief: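 Readout: per-well total peak green fluorescence (488 nm ex, 500–520 nm em) from objects 5–250 µm, reflecting correct splicing of an EGFP-654 reporter. Compounds were applied for 2 days at 37 °C to overnight-plated HeLa EGFP-654 cells; controls were DMSO and 500 nM IVS2-654 PNA.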
# [13] = Confirmation and Secondary Assay for Modulators of Hemoglobin Beta Chain Splicing at IVS2 705 locus (AID 930); conditions: HeLa EGFP-705 splicing reporter, GFP fluorescence, 48 h; series mostly up to 46.1 µM;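 further: GFP fluorescence per well restored by corrected splicing of the IVS2-705 intron in EGFP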; further: potency means the concentration at half of the fitted maximal effect
# Method in brief: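 First, HeLa EGFP-705 cells are seeded at 500/well in Optimem with 2% FCS and left overnight. Next, compound or DMSO is added for 2 days. Finally wells are laser-scanned and total peak GFP intensity scored.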
# [14] = tested on: 7G8; assay: qHTS profiling for inhibitors of Plasmodium falciparum proliferation (AID 504749); further: nearly all actives have a fitted effect of over 60% in size; further: potency means the concentration at half of the fitted maximal effect; conditions: P. falciparum in erythrocytes, SYBR Green DNA, 72 h; series mostly up to 12.8 µM
# Method in brief: as §1
# [15] = tested on: ICS; assay: as above; conditions: P. falciparum in erythrocytes, SYBR Green DNA, 72 h; series mostly up to 12.8 µM
# Method in brief: as §1
# [16] = S16 Schwann cell PMP22 intronic element beta-lactamase assay (AID 624044; calls by dose curve; further: nearly all actives have a fitted effect of over 15% in size; further: potency means the concentration at half of the fitted maximal effect); conditions: S16 rat Schwann cells, PMP22 element beta-lactamase FRET, 24 h; series mostly up to 17.1 µM
# Method in brief: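 Rat S16 Schwann cells with beta-Lac driven by a PMP22 intronic element, compound-treated 24 h at 37 °C. LiveBLAzer FRET B/G read: 460 nm normalized to potassium clavulanate vs DMSO; 535 nm FRET as viability; concentration-effect curves classified.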
# [17] = tested on: CP335; assay: qHTS profiling for inhibitors of Plasmodium falciparum proliferation (AID 504749); further: nearly all actives have a fitted effect of over 60% in size; further: potency means the concentration at half of the fitted maximal effect; conditions: P. falciparum in erythrocytes, SYBR Green DNA, 72 h; series mostly up to 12.8 µM
# Method in brief: as §1
# [18] = molecular target: Cytochrome P450 3A4 (Homo sapiens) (UniProt P08684); assay: qHTS Assay for Activators of Cytochrome P450 3A4 (AID 885); conditions: recombinant CYP3A4, Luciferin-PPXE luminescence, 60 min; series mostly up to 57.1 µM; further: nearly all actives have a fitted effect of over 65% in size
# Method in brief: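 Signal was normalized against complete inhibition by 57 uM ketoconazole. The reaction used 20nM CYP3A4 with 25uM Luciferin-PPXE, 10-min compound preincubation and a 60-min NADPH-supported step at RT.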
smiles,measurement,setting,value
CCC(=O)O[C@@H]1[C@H](C)O[C@H](O[C@H]2[C@@H](N(C)C)[C@H](O)[C@@H](O[C@@H]3[C@@H](CC=O)C[C@@H](C)[C@@H](O)/C=C\C=C/C[C@@H](C)OC(=O)C[C@@H](OC(=O)CC)[C@H]3OC)O[C@H]2C)C[C@]1(C)O,"activity change, negative = inhibition",[1],3.96%
same,outcome,[2],inactive
same,Potency,[3],inactive
same,Potency,[4],inactive
Nc1ncnc2c1nc(Br)n2[C@H]1O[C@H]2COP(=O)(O)O[C@H]2[C@@H]1O,outcome,[5],inactive
CCC(C)(C)C(=O)O[C@@H]1C[C@H](C)C=C2C=C[C@H](C)[C@@H](CC[C@H]3C[C@@H](O)CC(=O)O3)[C@H]21,"activity change, negative = inhibition",[1],7.6%
same,outcome,[2],inactive
same,Potency,[6],inactive
same,Potency,[7],inactive
same,Potency,[8],inactive
same,Potency,[9],inactive
same,Potency,[10],inactive
O=C1OCCN1/N=C\c1ccc([N+](=O)[O-])o1,"activity change, negative = inhibition",[1],-2.86%
C[C@]1(c2ccccc2)OC(C(=O)O)=CC1=O,outcome,[5],inactive
COC1OC(CO)C(OC2OC(C(=O)O)C(OC3OC(COS(=O)(=O)O)C(OC4OC(C(=O)O)C(OC5OC(CO)C(OC6OC(C(=O)O)C(OC7OC(COS(=O)(=O)O)C(OC8OC(C(=O)O)=C[C@H](O)C8OS(=O)(=O)O)C(O)C7NC(C)=O)[C@@H](O)C6O)C(O)C5NC(C)=O)[C@@H](O)C4O)C(O)C3NC(C)=O)[C@@H](O)C2O)C(O)C1NC(C)=O (some centres undefined),Potency,[11],inactive
same,Potency,[12],inactive
same,Potency,[13],inactive
same,outcome,[2],inactive
same,Potency,[6],inactive
same,Potency,[14],7.08 µM (active)
same,Potency,[15],12.6 µM (active)
CCCCCCCCCc1ccc(OCCOCCOCCOCCOCCOCCOCCOCCOCCO)cc1,Potency,[12],inactive
same,Potency,[13],inactive
same,outcome,[2],inactive
same,Potency,[14],12.6 µM (active)
same,Potency,[3],inactive
same,Potency,[10],inactive
COc1ccc(CC(N)C(=O)NC2C(CO)OC(n3cnc4c(N(C)C)ncnc43)C2O)cc1 (centres undefined),Potency,[12],inactive
same,Potency,[13],inactive
same,Potency,[6],1.28 µM (active)
same,Potency,[16],7.07 µM (active)
same,Potency,[14],0.316 µM (active)
same,Potency,[7],1.07 µM (active)
same,Potency,[17],0.757 µM (active)
same,Potency,[3],0.891 µM (active)
same,Potency,[8],0.757 µM (active)
same,Potency,[4],0.675 µM (active)
same,Potency,[15],0.316 µM (active)
same,Potency,[9],0.708 µM (active)
same,Potency,[10],0.891 µM (active)
COC(=O)[C@H]1[C@@H]2C[C@@H]3c4[nH]c5ccccc5c4CCN3C[C@H]2CC[C@H]1O,outcome,[5],inactive
N[C@@H]1C(O)OC(CO)C(O)C1O (some centres undefined),Potency,[11],inactive
same,Potency,[12],inactive
same,Potency,[13],inactive
same,outcome,[2],inactive
same,Potency,[6],inactive
same,Potency,[14],inactive
same,Potency,[17],inactive
same,Potency,[3],inactive
same,Potency,[8],inactive
same,Potency,[15],inactive
same,Potency,[9],inactive
same,Potency,[10],inactive
COC1CC(O[C@H]2/C(C)=C/CC3CC(C[C@]4(CCC(C)C(C5CCCCC5)O4)O3)OC(=O)[C@H]3C=C(C)/C(=N/O)C4OC/C(=C\C=C\[C@@H]2C)[C@@]43O)OC(C)C1O (some centres undefined),Potency,[11],inactive
same,Potency,[12],inactive
same,Potency,[13],inactive
same,Potency,[6],inactive
same,Potency,[16],inactive
same,Potency,[14],12.6 µM (active)
same,Potency,[7],inactive
same,Potency,[15],12.6 µM (active)
CC1C2CCC3C4CC=C5CC(N(C)C)CC[C@@]5(C)C4CC[C@@]32CN1C (some centres undefined),Potency,[11],inactive
same,Potency,[12],inactive
same,Potency,[13],inactive
same,Potency,[6],inactive
same,Potency,[16],inactive
same,Potency,[7],inactive
same,Potency,[17],inactive
same,Potency,[3],inactive
same,Potency,[8],inactive
same,Potency,[4],inactive
same,Potency,[15],inactive
same,Potency,[9],inactive
CC1=CC(=O)[C@@H]2C[C@H]1C2(C)C,Potency,[11],inactive
same,outcome,[5],inactive
O=c1[nH]c(=O)n([C@@H]2O[C@H](CO)[C@@H](O)[C@H]2O)cc1Br,Potency,[11],inactive
same,outcome,[5],inactive
CC(=O)O[C@@]1(C(C)=O)CCC2C3CC(C)C4=CC(=O)CC[C@@]4(C)C3CC[C@]21C (some centres undefined),Potency,[18],inactive
same,Potency,[12],inactive
same,Potency,[13],inactive
same,outcome,[2],inactive
same,Potency,[14],7.94 µM (active)
same,Potency,[7],inactive
same,Potency,[8],inactive
same,Potency,[4],inactive
C[C@H](CCC(=O)O)[C@H]1CC[C@H]2[C@H]3C(C[C@H](O)[C@]12C)[C@@]1(C)CC[C@@H](O)C[C@H]1C[C@H]3O (some centres undefined),outcome,[5],inactive
CC[C@H](CC[C@@H](C)C1CC[C@H]2[C@@H]3CC=C4C[C@@H](O)CC[C@]4(C)[C@H]3CC[C@]12C)C(C)C (some centres undefined),outcome,[5],inactive
C=Cc1c(C)/c2[n-]/c1=C\c1[n-]c(c(CC)c1C)/C=c1\[n-]c3c(c1C)C(=O)C(C(=O)[O-])C=3c1[n-]c(c(C)c1CCC(=O)[O-])\C=2.[Cu].[Na+].[Na+] (centres undefined),Potency,[18],inactive
same,Potency,[12],inactive
same,Potency,[13],inactive
same,Potency,[6],inactive
same,Potency,[16],inactive
same,Potency,[3],inactive
COc1ccc2cc1Oc1ccc(cc1)CC1c3c(cc4c(c3Oc3cc5c(cc3OC)CCN(C)C5C2)OCO4)CCN1C (centres undefined),Potency,[12],inactive
same,Potency,[13],inactive
same,Potency,[6],inactive
same,Potency,[16],inactive
same,Potency,[14],2.24 µM (active)
same,Potency,[17],6.01 µM (active)
same,Potency,[3],7.94 µM (active)
same,Potency,[8],7.57 µM (active)
same,Potency,[4],6.75 µM (active)
same,Potency,[15],2.82 µM (active)
same,Potency,[9],6.31 µM (active)
same,Potency,[10],7.08 µM (active)
Cc1cc(=O)oc2cc(O[C@@H]3O[C@H](C(=O)O)[C@@H](O)[C@H](O)[C@H]3O)ccc12,Potency,[11],inactive
same,outcome,[5],inactive
O=C(O)C1=C[C@@H](O)[C@@H](O)[C@H](O)C1,outcome,[5],inactive
OCC1OC(n2cnc3c(=S)nc[nH]c32)C(O)C1O (centres undefined),Potency,[11],inactive
same,Potency,[12],3.16 µM (active)
same,Potency,[13],3.98 µM (active)
same,Potency,[6],2.87 µM (active)
same,Potency,[7],inactive
same,Potency,[17],inactive
same,Potency,[3],inactive
same,Potency,[8],inactive
same,Potency,[15],inactive
same,Potency,[9],inactive
same,Potency,[10],inactive
